From PubChem BioAssay AID504942 (Broad Institute, 2011) come the findings set out here.

A short description of the test: toxicity to human HeLa cells – cell-based, 48 h, plate reader, cherry-picks, cytotoxicity control, dose response (AID 504942). As to conditions: series mostly up to 38 µM.

SMILES strings stand for the structures. Entries with a potency or affinity are not part of this list. Calls of active or inactive are those of the source. How the calls were made is not given here.

With `N#CC1C(C#N)C2CCC1C1C2N1c1ccccc1` (stereo unspecified), the outcome was inactive.
